About 2,600 (0.72%) of roughly 360,000 compounds were called active. A call without a number means that no potency is given here. Roughly 5% stayed inconclusive and do not appear here. This is one part of a sample in which actives are shown more often than they occur. Calls come from the whole dose curve; as a rule, active = well fitted inhibition curve with a large enough effect; inconclusive = small, poorly fitted or top-dose-only effect; inactive = no such curve, though single readings can be large or run the other way.
Potency is the fitted concentration of half-maximal effect.

This assay can be described thus: Primary qHTS for Inhibitors of ATXN expression. Note: nearly all actives have a fitted effect of over 55% in size. Conditions: HEK-293 ATXN2-luciferase reporter, luminescence, 24 h; series mostly up to 57 µM. The method, boiled down: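 qHTS (up to 57 uM final) was run with 24 h compound exposure of reporter cells at 37 °C. Each well was multiplexed: SteadyGlo luminescence measured ATXN2-luciferase expression after a fluorogenic Gly-Phe-AFC viability readout (25 uM final).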
A general note: In qHTS, concentration-response curves come from the screen itself.
As to `Cc1ccc2[nH]c(=O)c(CN(CCCN(C)C)C(=O)Nc3cccc(Cl)c3)cc2c1`, the Potency was 15.8 µM (active).

Regarding `Cc1ccc(C)c(N2CCN(C(=O)CCc3nc4ccccc4[nH]3)CC2)c1`, the Potency result is “inactive”.

For the compound `CCC(CC)C(=O)N1CCc2cc(OC)c(OC)cc2C1COc1ccc(F)cc1` (stereo not given), the Potency entry is “inactive”.

Regarding `COC(=O)[C@@]1(Sc2ccc(C)cc2)CC(=O)N(c2cccc(SC)c2)[C@@H]1c1ccccc1`, the Potency result was “inactive”.

On to `Cc1nn(-c2ccc(F)cc2)c(-n2cccc2)c1C(=O)N1CCN(c2ccccc2)CC1`, for which the Potency entry is “inactive”.

On to `COc1cccc2[nH]c(C(=O)NCCc3ccccc3)cc12`, for which the Potency result is “inactive”.

Consider `CCC1CCCCN1Cc1c(O)ccc2c(=O)c(Oc3ccccc3Cl)c(C(F)(F)F)oc12` (stereo not given), for which the Potency entry was “inactive”.

Regarding `COc1ccc(OC)c(-c2nc(C(N)=O)c3c(n2)n(-c2ccc4c(c2)OCO4)c(=O)n3C)c1`, the Potency result is “inactive”.

As to `COc1cccc(N2CCN(S(=O)(=O)c3ccc4c(c3)CCCN4C(C)=O)CC2)c1`, the Potency result is “inactive”.

Regarding `CC1=NNC(=O)C1CCC(=O)N/N=C(\C)c1ccc(Cl)cc1` (stereo not given), the Potency entry is “inactive”.

Take `CCOc1cc(C=C2C(=O)N(c3ccccc3)N=C2C)cc(Cl)c1OCC(=O)OC`: the Potency result was “inactive”.

As for `CCCCC(O)(CCCC)C(=O)NN(C(=O)CCl)c1ccccc1`, the Potency result is “inactive”.

As for `Cc1nnc(C(=O)NC(C)(C)c2nc(C(=O)NCc3ccc(F)cc3)c(O)c(=O)n2C)o1`, the Potency entry is “inactive”.

For `Cc1ccc(OCCn2c(CNc3ccccc3C)nc3ccccc32)cc1`, the Potency result is “inactive”.

Consider `COc1ccc(C(=O)NC2=NCCS2)c(OC)c1`, for which the Potency result was “inactive”.

As for `Cc1oc2ccc(O)c(CN3CCC(C)CC3)c2c1C(=O)Nc1ccccc1`, the Potency entry was “inactive”.

Turning to `CCCCC[C@H](C)N1C[C@@H](COCc2ccccc2)Oc2cc(N3CCC[C@@H]3CO)ccc2S1(=O)=O`, the Potency result is “inactive”.

In the case of `Cn1c(=O)[nH]c(=O)c2c1nc(NCCc1ccccc1)n2Cc1ccc(F)cc1`, the Potency entry is “inactive”.

Take `Cc1ccc(C)c(N2CCN(C(=O)CCCn3c(=O)c4cccn4c4cccnc43)CC2)c1`: the Potency entry was “inactive”.

On to `Cc1nc2ccccc2nc(C)c1=NOCc1ccc(Cl)cc1Cl`, for which the Potency entry was “inactive”.

As for `Cc1cc(C)c2sc(NC(=O)c3ccc(S(=O)(=O)N4CCCC4)cc3)nc2c1`, the Potency result is “inactive”.

As to `CCNC(=O)c1cc2n(n1)CCCN(Cc1ccc(C)cc1)C2=O`, the Potency result was “inactive”.

Take `CCCC(O)(CCC)C(=O)NN(C(=O)CCl)c1cccc(C)c1`: the Potency was 21.2 µM (active).

As to `COc1ccc(-c2nc3ccccc3o2)cc1NC(=O)c1cc([N+](=O)[O-])ccc1N1CCOCC1`, the Potency result is “inactive”.

As to `CCc1nc2c(OCc3ccc(Cl)cc3Cl)cccn2c1N(C)C(=O)C(C)C`, the Potency is 28.2 µM (active).

For `CC1(C(=O)NCc2ccco2)Cc2c(-c3ccc4c(c3)OCO4)ccnc2O1` (stereo not given), the Potency entry was “inactive”.

For `O=C(NNc1c2ccccc2nc2ccccc12)c1cc2ccccc2cc1O`, the Potency result is “inactive”.

As to `Cc1ccc(-c2ncc(Cl)cc2-c2ccc(S(C)(=O)=O)cc2)cn1`, the Potency entry is “inactive”.

Consider `O=c1cc(CSc2ncn[nH]2)[nH]c2ccc(F)cc12`, for which the Potency entry is “inactive”.

Consider `NC(=O)C1(Nc2ccccc2Cl)CCCC1`, for which the Potency entry was “inactive”.

In the case of `Cc1ccc2[nH]c(=O)c(CN(CC3COCCO3)C(=O)Nc3ccccc3C)cc2c1` (stereo not given), the Potency result is “inactive”.

As for `COc1ccc2cc1Oc1ccc(cc1)C[C@H]1c3cc(c(OC)cc3CCN1C)Oc1c(O)c(OC)cc3c1[C@H](C2)N(C)CC3`, the Potency is 25.1 µM (active).

For the compound `O=C(Nc1nc2ccc([N+](=O)[O-])cc2s1)c1ccc(S(=O)(=O)N2CCCc3ccccc32)cc1`, the Potency was 13.4 µM (active).

For the compound `CC1CCCCN1S(=O)(=O)c1ccc(F)c(C(=O)Nc2ccccc2C(F)(F)F)c1` (stereo not given), the Potency result was “inactive”.

As to `CCCNC(=O)CCC(=O)N1Cc2ccccc2Oc2ncccc21`, the Potency entry was “inactive”.

With `Cc1cn(C)c(CC(=O)NCc2ccc(Cl)cc2)c1C(=O)O`, the Potency entry is “inactive”.

Turning to `O=C(NC1CCCCC1)c1ccc(Cn2c(SCc3ccccc3)nc3cccnc32)cc1`, the Potency result is “inactive”.

In the case of `O=c1c2ccccc2ncn1/N=C/c1ccccc1`, the Potency entry was “inactive”.

For the compound `COc1ccccc1OCCNCC(O)COc1cccc2[nH]c3ccccc3c12` (stereo not given), the Potency is 28.2 µM (active).

For `CCOc1ccc(OCC)c(NC(=O)c2c(C)nn(-c3ccccc3)c2-n2cccc2)c1`, the Potency entry is “inactive”.

`CCCCN1C(=O)C(C)=C(C)C1OCCc1ccc(OC)c(OC)c1` (stereo not given): the Potency entry was “inactive”.

On to `CC(=O)N(CN1C(=O)C2CC=CCC2C1=O)c1cccc(Cl)c1` (stereo not given), for which the Potency entry was “inactive”.

In the case of `COC(CCN(C)C)(c1ccccc1)c1ccccc1`, the Potency result is “inactive”.

Turning to `CCOc1cccc2c1N[C@@H](c1ccc(C(=O)O)cc1)[C@H]1CC=C[C@@H]21`, the Potency entry is “inactive”.

On to `CCC(C)N(C(=O)CSc1nnnn1-c1ccccc1OC)C1CCS(=O)(=O)C1` (stereo not given), for which the Potency entry was “inactive”.

`COC(=O)c1sc(NC(=O)c2ccc(OC)cc2OC)nc1C`: the Potency was 2.24 µM (active).

As for `Fc1ccc2[nH]c3c(N4CCN(Cc5ccc6c(c5)OCO6)CC4)ncnc3c2c1`, the Potency is 14.1 µM (active).

For `O=C(OCC(O)CO)c1ccccc1Nc1ccnc2c(C(F)(F)F)cccc12` (stereo not given), the Potency entry is “inactive”.

`COc1cc(/C=C/C(N)=O)cc(OC)c1OC`: the Potency result was “inactive”.

Regarding `CC(NCc1ccc2c(c1)nc(NC(=O)c1ccc(-c3cn[nH]c3)s1)n2CC(C)(C)O)C(C)(C)C` (stereo not given), the Potency is 0.968 µM (active).

As for `O=[N+]([O-])c1ccccc1/C=C/CN1CCCC(CO)C1` (stereo not given), the Potency result is “inactive”.

`CC(C)(c1ccccc1)c1ccc(OCCN2CCCC2)cc1`: the Potency result is “inactive”.

On to `CC(=O)NC(c1cccs1)c1cc(Br)c2cccnc2c1O` (stereo not given), for which the Potency is 5.01 µM (active).

Regarding `COc1cccc(-c2cccc(NC(=O)C3CCN(C4CCC4)CC3)c2)c1`, the Potency result was “inactive”.

In the case of `C[C@@H]1C[C@@H]2O[C@H]2/C=C\C=C\C(=O)Cc2c(Cl)c(O)cc(O)c2C(=O)O1`, the Potency is 4.74 µM (active).

As to `Cc1cccc(C(=O)NCCc2nc3ccccc3n2Cc2ccccc2Cl)c1`, the Potency entry was “inactive”.

On to `CC(=O)N1CCCc2cc(S(=O)(=O)N3CCCC(C(=O)N4CCN(c5cccc(Cl)c5)CC4)C3)ccc21` (stereo not given), for which the Potency was 28.2 µM (active).

Regarding `CC(C)(O)C(=O)NN(C(=O)c1ccccc1)c1cccc(Br)c1`, the Potency result was “inactive”.

As to `CO[C@@H]1[C@@H](O)[C@H](O)[C@@H](n2c3c(Cl)cccc3c3c4c(c5c6cccc(Cl)c6[nH]c5c32)C(=O)NC4=O)O[C@@H]1CO`, the Potency was 0.273 µM (active).

Take `O=C(CC(NCc1cccnc1)C(=O)O)Nc1ccc(O)cc1` (stereo not given): the Potency entry is “inactive”.

On to `CC(=O)Nc1ccc(S(=O)(=O)N(C)c2nc3ccccc3nc2Cl)cc1`, for which the Potency result was “inactive”.

In the case of `Cc1ccc(C)c(N2CCN(C(=O)CN3C(=O)COc4ccc(S(=O)(=O)N5CCCCCC5)cc43)CC2)c1`, the Potency result was “inactive”.

`CCOc1ccc(CNC(=O)c2cccc(Nc3nc4ccccc4n4nnnc34)c2)cc1OC`: the Potency result is “inactive”.

As to `O=C(Nc1cccc(-c2cccc(Cl)c2)c1)C1CCN(C2CCC2)CC1`, the Potency is 28.2 µM (active).

Take `COc1ccc(-c2cc(NC=O)c3ncc(-c4ccccc4)n3c2)cc1OC`: the Potency result was “inactive”.

The values above are taken from PubChem BioAssay AID1745845 (National Center for Advancing Translational Sciences (NCATS), 2022).
